High-throughput results: PubChem BioAssay, National Center for Advancing Translational Sciences (NCATS)
An excerpt weighted towards active compounds, which were near 4% of everything screened.
DRV1 agonist: activates human resolvin D1 receptor GPR32; CHO-K1 GPR32 beta-arrestin PathHunter luminescence, 90 min; zero percent set by DMSO-only wells; activation, % at 76.9 µM; 48,000 tested, 2.5% active;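 active = activation of at least 60% and not above a set upper limit, about 1 call in 100 departs from these limits; inconclusive = activation of 40% to 60%, or above that upper limit; inactive = activation under 40%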; note: 0% is about no effect
Target sequence (O75388 whole entry, looked up): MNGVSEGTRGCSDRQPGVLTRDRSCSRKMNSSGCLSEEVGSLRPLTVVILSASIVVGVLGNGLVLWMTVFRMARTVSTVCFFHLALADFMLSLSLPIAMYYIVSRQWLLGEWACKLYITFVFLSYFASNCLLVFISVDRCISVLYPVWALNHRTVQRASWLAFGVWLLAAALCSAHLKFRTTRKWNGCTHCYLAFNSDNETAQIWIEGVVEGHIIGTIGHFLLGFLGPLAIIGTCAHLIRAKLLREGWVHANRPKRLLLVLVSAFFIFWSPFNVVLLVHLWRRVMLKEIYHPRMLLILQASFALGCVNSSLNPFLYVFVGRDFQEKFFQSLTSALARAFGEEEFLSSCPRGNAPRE
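Agonism was scored by beta-Gal fragment complementation (chemiluminescent read, 1 h detection at ambient temperature) reporting beta-arrestin binding to GPR32 in engineered CHO-K1 cells. Compound treatment lasted 90 min at 37 C, normalized to a DMSO basal control.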
GALC G270D act: raises human GALC G270D mutant activity in cells | P54803 | 145M-Twi-hGALC-G270D cells (Twitcher mouse brain line with human GALC G270D), HMU-beta-Gal fluorescence, 48 h | Potency, µM (series often up to 57.5 µM), hits mostly activators | 45,000 tested, 0.1% active; note: potency is the fitted concentration of half-maximal effect; 0% is about no effect; nearly all actives have a fitted effect of over 65% in size
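Fluorescence readout: HMU-β-gal cleavage by mutant GALC (0.1 mM final, citrate/phosphate pH 5.2 with 1 mg/mL taurocholate), stopped with carbonate/bicarbonate plus Triton X-100. Cells: murine Twitcher 145M-Twi expressing human G270D GALC; qHTS for activators.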
p53null 39C tox: selectivity test: cytotoxicity in p53 null cells, nonpermissive temperature. H1299 p53-null (neo) cells, 39C, ATPlite viability, 24 h. Potency, µM (doses to about 46.1 µM), without a hit: at the highest dose activity, negative = cell killing, actives largely listed as cytotoxic. 55,000 tested, 0.97% active;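 note: potency is the fitted concentration of half-maximal effect; 0% = DMSO only and -100% = full killing by 100 µM tamoxifen; nearly all actives have a fitted effect of over 50% in size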
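Following overnight plating at 37C (600 cells/well), H1299-neo or H1299-p53A138V cells are dosed up to 46 uM. Incubation lasts 24 hr at 39C before ATP detection.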
SKOV3 invasion: blocks SKOV3ip1 adhesion and invasion in omental model | 46,000 tested, 0.1% active | AID 1963576 | Potency, µM (top dose mostly 45.8 µM), inactives show at the highest dose activity change, negative = inhibition, most hits filed as inhibitors | SKOV3ip1-GFP adhesion/invasion on 3D omental model, fluorescence;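 note: potency is the fitted concentration of half-maximal effect; plate controls were DMSO wells for no effect and tomatine positive control wells for full effect; nearly all actives have a fitted effect of over 65% in size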
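Adhesion/invasion was scored as fixed GFP-labeled SKOV3ip1 cell counts (488/509 nm), normalized to DMSO and tomatine controls. Cancer cells in serum-free medium, with four compound doses (0.36-46 umol/L), sat 2 hr at RT then 16 hr at 37 C on a 48 hr fibroblast/mesothelial/ECM culture.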
p53null 32C kill: p53 null cell cytotoxicity, permissive temperature | 55,000 tested, 0.62% active | AID 903 | H1299-neo p53 null cells, ATP luminescence, 24 h, 32C | Potency, µM (doses to about 46.1 µM), for inactives: at the highest dose activity change, negative = cytotoxicity, most hits filed as cytotoxic;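 note: potency is the fitted concentration of half-maximal effect; 0% = DMSO only and -100% = full killing by 100 µM tamoxifen; nearly all actives have a fitted effect of over 55% in size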
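H1299-neo (p53-null) cells, 600/well, were pre-incubated overnight at 37C, then exposed to compounds at up to 46 uM for 24 hr at 32C. Viability was measured as ATP content by luminescence, and AC50 values came from Hill fits.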
NTMT1 inh: NTMT1 methyltransferase inhibition | NTMT1 MTase-Glo SAH luminescence, purified enzyme | Potency, µM (highest dose often 114 µM), inactives show at the highest dose activity change, negative = inhibition, usual class: inhibitors | 59,000 tested, 2.5% active | Q9BV86;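 note: potency is the fitted concentration of half-maximal effect; plate controls were DMSO vehicle for no effect and no enzyme for full effect; nearly all actives have a fitted effect of over 65% in size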
Target sequence (Q9BV86 whole entry, looked up): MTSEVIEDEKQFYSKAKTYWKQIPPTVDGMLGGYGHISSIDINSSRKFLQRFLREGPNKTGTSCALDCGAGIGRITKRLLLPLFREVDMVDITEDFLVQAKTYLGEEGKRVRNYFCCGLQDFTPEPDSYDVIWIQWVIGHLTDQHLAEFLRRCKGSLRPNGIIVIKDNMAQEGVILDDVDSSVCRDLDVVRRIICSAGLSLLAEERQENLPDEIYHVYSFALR
* hit, by the source's call; i = inactive; ? = inconclusive; nt = no result shown; ! = repeats disagree; [ ] = remark or other dose. Unless noted, calls come from the whole dose curve; as a rule, active = well fitted curve in the direction sought with a large enough effect; inconclusive = small, poorly fitted or top-dose-only effect, or another doubt; inactive = no such curve, though single readings can be large; an effect the other way counts as inactive or inconclusive.

SMILES	DRV1 agonist	GALC G270D act	p53null 39C tox	SKOV3 invasion	p53null 32C kill	NTMT1 inh
O=c1oc2c(CN3CCOCC3)c(O)ccc2cc1-c1ccccc1	-36.5	25.1µM*	28.3%	i	-4.3%	7.2%
NC(=NCCCCCCN=C(N)N=C(N)Nc1ccc(Cl)cc1)N=C(N)Nc1ccc(Cl)cc1	nt	nt	nt	-9.4%	nt	35.5µM*!
COc1c2c(c(C)c3c1C(=O)OC3)O[C@@]1(C)CCC3(C(C)(C)O)OC(=O)CC[C@]3(C)[C@H]1C2 (stereo partly specified)	nt	nt	nt	nt	nt	8.1%[29.8 µM]
Cc1cccc(-c2ccc(=O)n(CC(=O)NCCc3ccccc3)n2)c1	nt	nt	nt	nt	nt	3.3%
O=C(Nc1cccc(C(F)(F)F)c1)c1cccs1	nt	nt	nt	nt	nt	1.0%
Cc1ccc(C(=O)Nc2ccccc2C(=O)O)cc1S(=O)(=O)N1CCCCCC1	42.8	i	10µM*	1.7%	5.01µM*	-7.6%
O=C(Nc1ccccc1F)c1nc(SCc2ccccc2F)ncc1Cl	-4.7	i	-7.9%	5.1%	-7.8%	4.3%
Cc1ccc(C(=O)Nc2ccc3nc(SCC(=O)N4CCc5ccccc54)sc3c2)cc1	-4.4	i	-10.8%	i	-14.4%	-2.0%
CCc1ccc(CCOc2ccc(CC3SC(=O)NC3=O)cc2)nc1 (stereo unspecified)	27.5	i	nt	-5.7%	nt	31.6µM*!
CC(=O)O[C@@H]1C[C@@]23C[C@@]24CC[C@H](O[C@@H]2OC[C@H](O)[C@H](O)[C@H]2O)C(C)(C)[C@@H]4CC[C@H]3[C@]2(C)[C@@H](O)C34O[C@H](C[C@@H](C)[C@@H]3[C@@]12C)[C@@H](C(C)(C)O)O4	nt	nt	nt	nt	nt	-16.9%[57.5 µM]
Cn1c(=O)oc2cc(S(=O)(=O)NC(Cc3ccccc3)C(=O)NCc3ccc(F)cc3)ccc21 (stereo unspecified)	-6.1	i	-20.3%	i	-6.6%	8.7%
O=C(CC(c1ccccc1)c1cc(Br)ccc1O)NCC1(c2ccccc2)CCCC1 (stereo unspecified)	108.1*	nt	15.8µM*	?	?	nt
COc1ccc(C(=O)COC(=O)c2cccc(NC(=O)c3ccc(OC)c(OC)c3)c2)cc1	1.6	i	?	-7.4%	15.8µM*	6.7%
O=C(CSc1nnc2[nH]c(=O)cc(-c3ccccc3)n12)Nc1ccccc1C(F)(F)F	9.0	i	?	-7.3%	?	-10.1%
Cc1c(-c2ccc(Cl)cc2)c(=O)oc2c(CN3CCOCC3)c(O)ccc12	-1.3	i	-2.8%	17.2%	-7.6%	-3.6%
O=C1CCCC2=C1C(c1[nH]ncc1Cl)NC(=NCc1ncc[nH]1)N2 (stereo unspecified)	nt	nt	nt	nt	nt	3.9%[57.5 µM]
Cc1ccc(C)c(NC(=O)Nc2cccc(-c3cn4cccnc4n3)c2)c1	79.7*	i	?	i	1.0%	?
COc1cccc(-c2nc3cc(NC(=O)c4ccc(C)c([N+](=O)[O-])c4)ccc3o2)c1	nt	nt	nt	nt	nt	79.4µM*
CCN(CC)C(=O)COC(=O)c1ccc(S(C)(=O)=O)c([N+](=O)[O-])c1	nt	nt	nt	nt	nt	13.9%
COc1cc(O)c2c(c1)/C=C/C[C@H](O)[C@H](O)C(=O)/C=C\C[C@H](C)OC2=O	nt	nt	nt	nt	nt	25.1µM*
Cc1ccccc1Nc1c(-c2ccc(N3CCOCC3)cc2)nc2cccc(C)n12	-14.8	i	?	-22.7%	?	0.1%
COc1ccc(-c2ccc(=O)n(CC(=O)NCCc3ccccc3)n2)cc1OC	nt	nt	nt	nt	nt	-2.8%
COc1ccccc1-c1nc(NCc2ccc(-c3cccnc3)cc2)c2ccccc2n1	nt	nt	nt	nt	nt	8.2%
Cn1c(=O)nc2n(-c3ccc(Cl)c(Cl)c3)c3cc(Cl)ccc3cc-2c1=O	-8.0	i	11.8%	-10.1%	1.1%	?
CS(=O)(=O)c1ccc(C(=O)OCC(=O)N2CCC(Cc3ccccc3)CC2)cc1[N+](=O)[O-]	nt	nt	nt	nt	nt	2.6%
SMILES	DRV1 agonist	GALC G270D act	p53null 39C tox	SKOV3 invasion	p53null 32C kill	NTMT1 inh
Cc1ccc(N(CC(=O)Nc2ccc(C)c(F)c2)S(=O)(=O)c2c(C)n[nH]c2C)cc1	102.3*	i	-6.5%	-0.1%	19.5%	1.7%
CC1(C)CCC2(C(=O)OC3OC(CO)C(O)C(O)C3O)CCC3(C)C(=CCC4C5(C)CCC(OC6OC(C(=O)O)C(OC7OC(CO)C(O)C(O)C7O)C(OC7OC(CO)C(O)C(O)C7O)C6O)C(C)(C)C5CCC43C)C2C1 (stereo unspecified)	nt	nt	nt	nt	nt	6.4%[12.6 µM]
CC1CCC2C(C)(C)[C@H](O)CC[C@]2(C)C12Cc1c(O)cc3c(c1O2)CN(C(CCC(=O)O)C(=O)O)C3=O (stereo partly specified)	nt	nt	nt	nt	nt	38.5%[57.5 µM]
COc1cc(OC)cc(C(=O)Nc2ccc3c(c2)OCCO3)c1	-8.3	i	6.31µM*	i	7.94µM*	31.6µM*
Cc1ccc(C)c(Cn2c(=O)n(CCCCC(=O)NCc3ccccc3Cl)c(=O)c3ccccc32)c1	-8.7	i	-14.4%	i	17.4%	79.4µM*
CCOc1ccc(S(=O)(=O)Nc2cccc(-c3ccc(N4CCC(C)CC4)nn3)c2)cc1	-8.1	nt	?	?	?	nt
CCN(CCO)C(=O)CC(c1ccccc1)c1cc(Br)ccc1O (stereo unspecified)	nt	nt	-10.6%	nt	-4.2%	nt
O=C(Nc1ccc(F)cc1)c1ncn(-c2ccccc2)n1	1.9	i	31.6µM*	-0.8%	?	-15.0%
CCn1c(=O)cc(OCC(=O)NCc2ccccc2Cl)c2ccccc21	71.5*	i	10.7%	-3.8%	-2.2%	-9.3%
COC(=O)CSc1nnc2n(-c3ccccc3)c(=O)c3c4c(sc3n12)COC(C(C)C)C4 (stereo unspecified)	64.6*	i	5.7%	i	0.5%	0.0%
CCc1ccc(NC(=O)Cn2c(=O)n(-c3ccccc3)c(=O)c3ccc(C(=O)NCc4ccc5c(c4)OCO5)cc32)cc1	-3.3	i	-15.3%	-2.4%	-14.2%	9.9%
O=C(CSc1ncc(S(=O)(=O)c2ccc(Cl)cc2)c(=O)[nH]1)Nc1cccc(C(F)(F)F)c1	113.2*	i	27.0%	-6.0%	-0.6%	?
OCCN1CCN(CCCN2c3ccccc3Sc3ccc(C(F)(F)F)cc32)CC1	-14.4	i	nt	-38.0%	nt	31.6µM*!
O=C(Nc1ccc2c(c1)CCC2)c1ccc(F)cc1	nt	nt	-29.9%	nt	10µM*	nt
Cc1cc(C)n2ncc(C(=O)Nc3cccc(C(F)(F)F)c3)c2n1	nt	nt	nt	nt	nt	18.2%
O=C(Cn1ncc2c1-c1ccccc1OC2)N1CCN(c2ccccc2F)CC1	92.1*	i	?	4.8%	-1.8%	6.2%
CCCCOC(=O)c1cccc(NC(=O)c2cc3ccccc3o2)c1	19.2	i	12.6µM*	-25.1%	10µM*	1.0%
Cc1cc2c(s1)c1cnn(Cc3ccc(F)c(Cl)c3)c(=O)c1n2C	nt	nt	nt	nt	nt	-1.9%[57.5 µM]
CCc1c(C)c2ccc(O)c(CN3CCN(c4ccc(F)cc4)CC3)c2oc1=O	0.6	nt	-14.5%	2.1%	-1.1%	nt
COc1cc2ncnc(Nc3cccc(Br)c3)c2cc1OC	nt	nt	nt	-17.3%	nt	15.8µM*
